# Calls of active or inactive are those of the source.
# Columns and labels:
# [1] = system: Plasmodium falciparum Sir2 (PF13_0152, Sir2A); assay: Plasmodium falciparum Sir2A binding compounds – biochemical, small-molecule microarray, 635 nm fluorescence, primary screen (AID 1098); conditions: fluorescence 635 nm, higher = more signal;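 also: score merges spot fluorescence intensity with its signal-to-noise ratio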
# [2] = probe aDKK1 binding to arrayed compounds – biochemical, biotinylated probe, 635/667 nm fluorescence, primary screen (AID 1099); conditions: small-molecule microarray, higher = more signal;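 also: score merges 667nm spot fluorescence with signal to noise across triplicate slides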
# [3] = probe aCHRDL2 binding to arrayed compounds – biochemical, biotinylated probe, 635/667 nm fluorescence, primary screen (AID 1100); conditions: small-molecule microarray, higher = more signal
# [4] = change in splice reporter luminescence, either direction, cell-based, HEK293, spliceosome inhibition project, primary screen (AID 1101); conditions: HEK293 splicing luciferase reporter, 24 h, higher = more signal, called active from +8 up or from −8 down;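 also: HEK293 cells carrying a splicing-competent luciferase reporter gene; test concentration not given here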
# [5] = target: Fibroblast growth factor 10 (Homo sapiens) (UniProt O15520); assay: compounds binding fibroblast growth factor 10 – biochemical, small-molecule microarray, 635 nm fluorescence, primary screen (AID 1102); conditions: FGF10 binding, fluorescence 635 nm, higher = more signal
# [6] = system: glycogen synthase kinase-3 (GSK3A per assay name; protocol says GSK3B); assay: compounds binding glycogen synthase kinase-3 – biochemical, small-molecule microarray, 635 nm fluorescence, GSK3A, primary screen (AID 1103); conditions: fluorescence 635 nm, higher = more signal; also: the record names both GSK3A and GSK3B
# [7] = target: Epidermal growth factor receptor (Homo sapiens) (UniProt P00533); assay: compounds binding epidermal growth factor receptor – biochemical, small-molecule microarray, 635 nm fluorescence, primary screen (AID 1104); conditions: EGFR binding, higher = more signal;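 also: score merges 667 nm emission intensity with spot signal to noise over triplicate slides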
# [8] = target: Follistatin-related protein 3 (Homo sapiens) (UniProt O95633); assay: compounds binding follistatin-related protein 3 – biochemical, small-molecule microarray, 635 nm fluorescence, primary screen (AID 1105); conditions: FSTL3 binding, higher = more signal;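 also: score merges emission near 667 nm and signal to noise per printed spot across three slides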
# [9] = target: Dickkopf-related protein 1 (Homo sapiens) (UniProt O94907); assay: small molecules binding DKK1 protein – biochemical, small-molecule microarray, 635 nm fluorescence scan, primary screen (AID 1106); conditions: higher = more signal;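 also: score merges emission near 667 nm with signal to noise over three replicate slides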
# [10] = system: Inhibin beta A chain (activin A); assay: small molecules binding activin A – biochemical, small-molecule microarray, 635 nm fluorescence scan, primary screen (AID 1107); conditions: INHBA, higher = more signal;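 also: mouse activin A protein probed at 4.33 µg/mL on printed slides; score merges bound-protein fluorescence near 667 nm with spot signal-to-noise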
# [11] = system: Human papillomavirus type 1a protein E7 (residues 44-93); assay: small molecules binding HPV E7 44-93 – biochemical, small-molecule microarray, residues 44-93, 635 nm fluorescence, primary screen (AID 1108); conditions: fluorescence 635 nm, higher = more signal;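 also: E7 fragment applied at 1 µg/mL in TBST for 1 h at 4 C; score combines spot fluorescence with its signal to noise ratio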
# [12] = hepatitis C replication reporter changes, two-sided – Huh7 cells, luciferase reporter, HCV replication inhibitor project, primary screen (AID 1109); conditions: Huh7 HCV replicon luciferase reporter, 48 h; higher = more signal;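 also: huh7 hepatoma cells harbouring a luciferase neomycin HCV replicon reporter; luciferase luminescence as measure of HCV replicon replication; test concentration not given here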
# [13] = target: Left-right determination factor 2 (Homo sapiens) (UniProt O00292); assay: small molecules binding LEFTY2 protein – biochemical, small-molecule microarray, 635 nm fluorescence scan, primary screen (AID 1110); conditions: higher = more signal
# [14] = target: Calmodulin-1 (Homo sapiens) (UniProt P0DP23); assay: small molecules binding calmodulin-1 with EGTA – biochemical, small-molecule microarray, Cy5-labelled CALM1, profiling panel (AID 1111); conditions: Cy5-CALM1 binding fluorescence, higher = more signal;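 also: labelled calmodulin applied in Tris saline Tween buffer holding calcium plus EGTA and DTT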
# [15] = target: Calmodulin-1 (Homo sapiens) (UniProt P0DP23); assay: small molecules binding Ca-loaded calmodulin-1 – biochemical, small-molecule microarray, Cy5-labelled CALM1, plus calcium, artefact control for SMM control-protein annotation, profiling panel (AID 1112); conditions: Cy5-CALM1 binding fluorescence, higher = more signal;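 also: score merges spot fluorescence with signal to noise from triplicate slides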
# [16] = probe aWnt5a binding to arrayed compounds – biochemical, biotinylated probe, 635/667 nm fluorescence, primary screen (AID 1113); conditions: small-molecule microarray, higher = more signal;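 also: score merges 667 nm fluorescence intensity with signal-to-noise per printed feature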
# [17] = probe aShh binding to arrayed compounds – biochemical, biotinylated probe, 635/667 nm fluorescence, primary screen (AID 1114); conditions: small-molecule microarray, higher = more signal;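 also: probe is biotin-labelled aShh protein from a stem cell growth factor screen; measures binding of labelled protein to compounds printed on the slide; score merges feature fluorescence at 667 nm with signal-to-noise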
# [18] = probe aNog binding to arrayed compounds – biochemical, biotinylated probe, 635/667 nm fluorescence, primary screen (AID 1115); conditions: small-molecule microarray, higher = more signal;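 also: probe is biotinylated aNog protein used at 0.15 µg/mL for 1 h at 4 C; z-score combines 667 nm fluorescence of each spot with its signal to noise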
# [19] = target: Torsin-1A-interacting protein 1 (Homo sapiens) (UniProt Q5JTV8); assay: compound microarray binding of lysate hLAP1 – cell lysate, small-molecule microarray, COS7 lysate, 635/667 nm fluorescence, primary screen (AID 1116); conditions: 635 nm fluorescence, higher = more signal
# [20] = target: Alpha-bungarotoxin (Bungarus multicinctus) (UniProt P60615); assay: compounds binding labelled alpha-BTX control protein – biochemical, small-molecule microarray, Alexa647 label, 635/667 nm fluorescence, artefact control for SMM control protein annotation, profiling panel (AID 1117); conditions: alpha-BTX-A647 binding fluorescence, higher = more signal
# Chain of Alpha-bungarotoxin (Bungarus multicinctus) (P60615 whole entry, looked up): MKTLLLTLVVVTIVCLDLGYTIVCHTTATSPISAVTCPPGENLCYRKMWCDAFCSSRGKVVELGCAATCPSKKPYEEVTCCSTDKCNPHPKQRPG
# Chain of Fibroblast growth factor 10 (Homo sapiens) (O15520 whole entry, looked up): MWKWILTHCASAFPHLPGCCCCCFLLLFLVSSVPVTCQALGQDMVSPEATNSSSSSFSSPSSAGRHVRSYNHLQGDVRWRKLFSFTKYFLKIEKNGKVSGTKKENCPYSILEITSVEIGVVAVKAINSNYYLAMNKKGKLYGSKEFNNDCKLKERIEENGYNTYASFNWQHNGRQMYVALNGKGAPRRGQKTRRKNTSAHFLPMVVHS
# Chain of Dickkopf-related protein 1 (Homo sapiens) (O94907 whole entry, looked up): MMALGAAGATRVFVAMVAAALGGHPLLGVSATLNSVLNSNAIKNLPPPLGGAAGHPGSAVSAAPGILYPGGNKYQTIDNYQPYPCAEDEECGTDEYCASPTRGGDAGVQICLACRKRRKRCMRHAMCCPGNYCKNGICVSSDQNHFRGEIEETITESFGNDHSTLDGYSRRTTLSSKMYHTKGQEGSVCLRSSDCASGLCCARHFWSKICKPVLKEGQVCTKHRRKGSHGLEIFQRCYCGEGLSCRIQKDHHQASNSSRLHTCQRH
# Chain of Torsin-1A-interacting protein 1 (Homo sapiens) (Q5JTV8 whole entry, looked up): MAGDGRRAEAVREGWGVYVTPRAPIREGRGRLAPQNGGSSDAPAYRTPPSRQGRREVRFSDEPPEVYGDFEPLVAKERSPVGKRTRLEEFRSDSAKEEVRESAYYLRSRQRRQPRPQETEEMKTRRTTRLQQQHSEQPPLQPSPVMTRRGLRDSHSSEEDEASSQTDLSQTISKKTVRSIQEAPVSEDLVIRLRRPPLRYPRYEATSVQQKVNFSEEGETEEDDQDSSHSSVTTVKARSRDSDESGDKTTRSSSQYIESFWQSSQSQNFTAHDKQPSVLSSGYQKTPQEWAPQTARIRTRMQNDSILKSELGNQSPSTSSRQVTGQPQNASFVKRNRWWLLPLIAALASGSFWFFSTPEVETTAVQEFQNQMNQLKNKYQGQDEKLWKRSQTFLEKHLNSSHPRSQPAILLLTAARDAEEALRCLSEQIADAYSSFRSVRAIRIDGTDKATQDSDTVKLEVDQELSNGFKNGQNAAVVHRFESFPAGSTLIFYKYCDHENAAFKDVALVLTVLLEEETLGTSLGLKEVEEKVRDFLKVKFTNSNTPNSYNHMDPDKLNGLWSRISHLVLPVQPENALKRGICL
# Chain of Follistatin-related protein 3 (Homo sapiens) (O95633 whole entry, looked up): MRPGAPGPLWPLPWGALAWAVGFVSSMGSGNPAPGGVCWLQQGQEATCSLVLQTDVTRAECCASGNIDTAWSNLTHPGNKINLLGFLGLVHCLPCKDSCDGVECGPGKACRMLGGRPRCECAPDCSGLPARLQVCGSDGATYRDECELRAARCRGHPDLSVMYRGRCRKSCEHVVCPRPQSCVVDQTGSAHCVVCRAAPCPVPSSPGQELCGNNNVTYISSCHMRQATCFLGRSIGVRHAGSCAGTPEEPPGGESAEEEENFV
# Chain of Epidermal growth factor receptor (Homo sapiens) (P00533 whole entry, looked up): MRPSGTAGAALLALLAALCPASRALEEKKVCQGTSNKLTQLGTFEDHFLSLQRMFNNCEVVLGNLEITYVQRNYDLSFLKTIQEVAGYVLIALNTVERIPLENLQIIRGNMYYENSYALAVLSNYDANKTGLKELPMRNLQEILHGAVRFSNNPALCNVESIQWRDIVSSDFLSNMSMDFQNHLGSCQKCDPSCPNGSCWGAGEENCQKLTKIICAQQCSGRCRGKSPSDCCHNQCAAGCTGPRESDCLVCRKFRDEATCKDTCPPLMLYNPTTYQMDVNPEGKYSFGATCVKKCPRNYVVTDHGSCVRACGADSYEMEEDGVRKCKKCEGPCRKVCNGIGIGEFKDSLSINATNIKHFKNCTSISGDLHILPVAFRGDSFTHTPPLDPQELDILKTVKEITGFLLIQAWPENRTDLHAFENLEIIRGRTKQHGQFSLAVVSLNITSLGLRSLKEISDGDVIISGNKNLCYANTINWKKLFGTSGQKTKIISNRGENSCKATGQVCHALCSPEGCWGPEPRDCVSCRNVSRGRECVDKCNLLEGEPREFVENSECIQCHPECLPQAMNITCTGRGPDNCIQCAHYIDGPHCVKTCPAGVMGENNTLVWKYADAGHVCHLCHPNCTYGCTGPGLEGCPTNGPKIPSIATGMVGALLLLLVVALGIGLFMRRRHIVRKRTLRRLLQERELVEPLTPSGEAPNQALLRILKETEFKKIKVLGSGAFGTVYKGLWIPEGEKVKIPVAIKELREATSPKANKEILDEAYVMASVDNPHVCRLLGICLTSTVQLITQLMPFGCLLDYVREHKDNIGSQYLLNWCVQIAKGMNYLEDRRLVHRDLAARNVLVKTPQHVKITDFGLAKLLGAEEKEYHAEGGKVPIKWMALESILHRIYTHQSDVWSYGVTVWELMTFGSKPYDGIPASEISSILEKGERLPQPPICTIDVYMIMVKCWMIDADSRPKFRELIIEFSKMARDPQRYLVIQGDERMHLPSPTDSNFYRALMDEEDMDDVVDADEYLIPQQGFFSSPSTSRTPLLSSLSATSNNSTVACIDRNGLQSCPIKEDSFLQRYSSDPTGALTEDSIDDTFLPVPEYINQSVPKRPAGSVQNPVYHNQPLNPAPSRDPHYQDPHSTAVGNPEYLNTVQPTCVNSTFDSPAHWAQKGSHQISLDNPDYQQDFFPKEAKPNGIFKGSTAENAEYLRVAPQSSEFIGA
# Chain of Left-right determination factor 2 (Homo sapiens) (O00292 whole entry, looked up): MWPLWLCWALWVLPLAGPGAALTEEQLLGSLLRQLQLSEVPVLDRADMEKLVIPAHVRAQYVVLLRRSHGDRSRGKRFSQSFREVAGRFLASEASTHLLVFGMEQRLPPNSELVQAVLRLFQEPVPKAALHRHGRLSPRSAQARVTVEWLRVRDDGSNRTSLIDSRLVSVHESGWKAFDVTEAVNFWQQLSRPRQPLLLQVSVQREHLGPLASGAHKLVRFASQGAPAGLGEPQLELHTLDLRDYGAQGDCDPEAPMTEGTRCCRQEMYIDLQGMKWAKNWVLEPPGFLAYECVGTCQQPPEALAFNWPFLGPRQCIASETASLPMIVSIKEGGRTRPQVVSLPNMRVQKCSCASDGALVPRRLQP
Structure (SMILES),composite z-score [1],composite z-score [2],composite z-score [3],z-score [4],composite z-score [5],composite z-score [6],composite z-score [7],composite z-score [8],composite z-score [9],composite z-score [10],composite z-score [11],z-score [12],composite z-score [13],composite z-score [14],composite z-score [15],composite z-score [16],composite z-score [17],composite z-score [18],composite z-score [19],composite z-score [20]
COC(=O)[C@@]1(Cc2ccccc2N=[N+]=[N-])N=C(c2ccc(OCCCO)cc2)O[C@H]1c1ccccc1CN=[N+]=[N-],1.16,0.733,0.771,1.07 (inactive),0.468,0.393,-0.34,-0.0014,-0.304,1.13,0.403,-3.35,-0.417,0.559,0.0128,-0.0758,-0.136,1.01,0.889,1.28
Cc1ccc(S[C@]2(C(=O)NCCCN(C)C)CC(=O)N(Cc3ccccc3)[C@@H]2c2ccc(CO)cc2I)cc1,0.16,1.09,1.3,-1.81 (inactive),-0.347,-0.753,-1.12,-0.575,-1.37,1.35,0.544,-2.94,-0.941,0.453,0.728,-0.091,0.0756,1.09,0.0632,0.913
O=C1O[C@H](c2ccccc2)[C@H](c2ccccc2)N2[C@H]1[C@@H](C(=O)NC[C@H](O)c1ccccc1)[C@]1(C(=O)Nc3ccc(C#CC4=CCCCC4)cc31)[C@H]2c1ccc(OCCO)cc1,1.06,0.607,0.469,-1.33 (inactive),0.313,1.27,0.386,0.968,0.703,1.05,0.567,-1.91,0.377,0.977,0.385,-0.0519,0.0711,0.0884,0.6,1.38
O=C1C[C@@](C(=O)NCCN2CCOCC2)(c2ccc([N+](=O)[O-])cc2)[C@@H](c2ccc(CO)cc2)N1C1CCCCC1,1.2,0.653,1.02,0.281 (inactive),0.798,1.02,0.789,0.662,-0.0544,0.64,1.39,-0.867,1.06,0.502,-0.142,0.0621,0.171,0.924,1.6,0.571
C=CC[C@]1(C(=O)N2CCCCC2)N=C(c2ccc(OCCCO)cc2)O[C@H]1c1ccccc1N=[N+]=[N-],1.55,1.26,1.42,-0.461 (inactive),0.975,1.27,0.292,1.3,-0.0913,1.06,0.796,-0.668,0.218,2.16,0.994,0.0327,0.195,-0.174,1.85,2.28
CC1=C([C@H](O)CCc2ccccc2)[C@H](CO)[C@@H]2C(=O)N(Cc3ccccc3)C(=O)[C@@H]2C1,0.0539,-0.264,-0.551,-0.46 (inactive),0.27,-0.453,-0.176,0.785,0.28,0.317,0.0933,-0.266,0.334,0.62,-0.503,-0.0644,-0.289,-0.27,0.421,1.71
CCCCCCc1nc(C2CC2)c(C)c2c1[Si](C(C)C)(C(C)C)OC2,-0.192,-0.124,0.109,-3.06 (inactive),-0.391,-0.562,0.138,-0.127,0.438,1.54,-0.497,0.127,-0.127,-0.682,-0.111,-0.124,-0.0146,-0.353,-0.147,0.342
CCOC(=O)C[C@H]1[C@H](OC(=O)Cc2ccc3c(c2)OCO3)[C@@H](NC(=O)CC(C)C)c2cc(OCCCO)ccc2N1C(=O)c1ccccc1,0.899,-0.095,-0.533,-1.6 (inactive),0.723,0.263,0.369,0.321,0.451,0.643,0.338,0.0689,0.371,-0.278,-0.215,-0.0478,0.081,0.161,0.662,0.111
CO[C@H]1COC(=O)[C@H](C)COC(=O)[C@H](Cc2ccccc2)NC(=O)CC=C[C@H]1C,1.01,-0.345,-1.3,-0.857 (inactive),0.245,-0.232,0.843,1.31,1.68,1.26,-0.943,-0.56,1.09,-1.37,-1.74,0.266,0.223,0.653,-0.0597,-0.948
CN(C)C(=O)[C@@]1(Cc2ccccc2N=[N+]=[N-])N=C(c2ccc(OCCCO)cc2)O[C@H]1c1ccccc1CN=[N+]=[N-],1.68,1.22,1.3,-0.636 (inactive),0.689,1.21,0.0256,0.482,0.4,0.676,0.646,-2.12,0.048,2.51,1.22,0.13,0.721,1.78,3.11,2.96
COc1ccc(-c2ccccc2[C@@H]2N[C@H](C(=O)O)CC[C@H]2C)cc1,0.0888,-0.267,-0.519,-1.21 (inactive),0.262,0.387,0.418,0.336,0.526,0.135,0.404,-0.388,0.594,-0.27,-0.699,-0.0222,0.138,0.432,0.583,0.288

# Source: PubChem BioAssay
